Bioassay records: PubChem, National Center for Advancing Translational Sciences (NCATS)
This is a sample that favours compounds with a hit; in the whole collection about 3.9% have one here.
Eya2 inh: qHTS Assay for Inhibitors of the Phosphatase Activity of Eya2; Protein phosphatase EYA2 (Homo sapiens), O00167; recombinant Eya2, OMFP fluorescence dephosphorylation (OMFP is methylfluorescein phosphate); Potency, µM (titrated, usually from 76.9 µM), most hits filed as inhibitors; actives 0.006% (n = 330,000); AID 488837, 2010
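Eya2 (0.2 uM) preincubated 10 min at ambient with compound, then OMFP substrate added at 50 uM; 10 min reaction in 50 mM HEPES pH 7.5, 50 mM NaCl, 5 uM MgCl2, 0.05% BSA, 1 mM DTT. Fluorescence read at Ex 485/Em 525 nm.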
D1 antag: Antagonist of Human D 1 Dopamine Receptor: qHTS; D(1A) dopamine receptor (Homo sapiens), P21728; HEK293 TREx D1 cells, calcium flux, dopamine EC80; hits give low values; activity change, negative = inhibition, % at 10 µM; actives 3.2% (n = 360,000); AID 504652, 2011; in the data active = activity change below about -30%
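Using tetracycline-induced force-coupled D1 Hek293 cells and a calcium dye, signals were followed for 180 s after compound, then for 180 s after EC80 dopamine, to detect inhibitors.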
D1 PAM: Potentiators of Human D1 Dopamine Receptor: qHTS; D(1A) dopamine receptor (Homo sapiens), P21728; HEK293 TREx D1 cells, calcium flux, dopamine EC20 potentiation; potentiation, % at 10 µM; actives 0.036% (n = 360,000); in the data active = potentiation above about 30%
GALK inh: qHTS Assay for Inhibitors of Human Galactokinase (GALK); P51570; AID 1868, 2009; Purified GALK, Kinase-Glo residual ATP luminescence; actives 0.007% (n = 270,000); Potency, µM (titrated, usually from 57.5 µM), hits mostly inhibitors
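Quantitative HTS: GALK 5 nM, ATP 35 uM, galactose 100 uM, 1 h room temperature, then luciferase-based ATP detection.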
D1 ag: Allosteric Agonists of the Human D1 Dopamine Receptor: qHTS; HEK293 T-REx D1 cells, calcium flux, agonist mode; activation, % at 2 µM; actives 1% (n = 360,000); AID 504660, 2011; in the data active = activation above about 30%
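Tetracycline-induced HEK293 TREx D1 cells, force-coupled to calcium signalling, were dye-loaded with a no-wash calcium kit. Compound was pin-added after a 10 s baseline. Fluorescence was read kinetically at 1 cycle/s for 180 s, with calcium rises flagged as agonism.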
USP2a inh: qHTS Assay for Inhibitors of Ubiquitin-specific Protease USP2a Using CHOP2 as the Reporter; USP2 core, Ub-CHOP2 coupled fluorogenic reporter, 485/531; actives 0.01% (n = 330,000); Potency, µM (highest dose often 38.3 µM), usual class: inhibitors
Target sequence (O75604 whole entry, looked up): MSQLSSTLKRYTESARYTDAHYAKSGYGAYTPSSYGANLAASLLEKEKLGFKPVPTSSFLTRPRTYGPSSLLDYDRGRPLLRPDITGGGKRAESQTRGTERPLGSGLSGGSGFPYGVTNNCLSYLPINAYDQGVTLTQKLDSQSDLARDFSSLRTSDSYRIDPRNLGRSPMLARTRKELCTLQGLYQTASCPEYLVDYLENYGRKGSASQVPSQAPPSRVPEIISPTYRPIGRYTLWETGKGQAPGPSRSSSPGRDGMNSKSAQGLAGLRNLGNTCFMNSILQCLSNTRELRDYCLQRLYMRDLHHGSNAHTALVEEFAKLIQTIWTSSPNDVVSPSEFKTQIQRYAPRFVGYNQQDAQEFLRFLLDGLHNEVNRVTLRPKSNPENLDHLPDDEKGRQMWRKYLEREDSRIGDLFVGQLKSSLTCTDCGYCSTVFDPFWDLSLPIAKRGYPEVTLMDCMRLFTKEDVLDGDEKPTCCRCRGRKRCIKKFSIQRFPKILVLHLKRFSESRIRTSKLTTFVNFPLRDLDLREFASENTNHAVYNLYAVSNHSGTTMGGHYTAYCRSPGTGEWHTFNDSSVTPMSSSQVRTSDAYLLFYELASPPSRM
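USP2 core (10nM final) preincubated 30min RT with compound in 20mM Tris-HCl pH 8.0, 2mM CaCl2, 2mM beta-mercaptoethanol, 0.05% CHAPS; 25nM Ub-CHOP2 plus 25nM reporter substrate added, fluorescence (Ex485/Em531) read after 60min.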
Each line names hits and unclear results; the compound was inactive in the other large screens; ! = a repeat was not active. Unless noted, calls follow the shape of the dose curve; as a rule, active = well fitted inhibition curve with a large enough effect; inconclusive = small, poorly fitted or top-dose-only effect, or effect the other way; inactive = flat fitted curve, though single readings scatter.

COc1ccccc1CC(=O)Nc1ccc(S(=O)(=O)N(C)C2CCN(C)CC2)cc1	none (no result: GALK inh)
O=C(CNS(=O)(=O)c1ccc(F)cc1)N1CCN(c2ccc(F)cc2)CC1	none
Cc1ccc(NC(=O)c2c(NC(=O)c3ccc(F)cc3)sc3c2CCCC3)cc1C	none (no result: Eya2 inh, GALK inh, USP2a inh)
O=C1CN(C(=O)c2ccc(S(=O)(=O)N3CCCCC3)cc2)C(c2ccc(F)cc2)c2cc(Cl)ccc2N1 (stereo not drawn)	none (no result: Eya2 inh, GALK inh, USP2a inh)
Cc1cc(NC2CCCCC2)nc(-n2nc(C)cc2C)n1	none (no result: D1 antag, D1 PAM, GALK inh, D1 ag, USP2a inh)
CCCc1nnc(NC(=O)Cn2c(=O)oc3ccccc32)s1	none
CC(Cc1ccccc1)NC(=O)/C=C/c1ccc([N+](=O)[O-])cc1 (stereo not drawn)	none
COc1ccc(C(=O)N2CCc3cc(OC)c(OC)cc3C2COc2ccccc2OC)cc1 (stereo not drawn)	none (no result: Eya2 inh, GALK inh, USP2a inh)
COc1cccc(NC(=O)Nc2nc(-c3ccc(OC)c(OC)c3)cs2)c1	D1 antag -40
CC(=O)NC12CC3CC(C1)CC(C(=O)Nc1c(C)n(C)n(-c4ccccc4)c1=O)(C3)C2	D1 antag -41
CCc1cc(=O)oc2cc(C)c3c(-c4ccc(F)cc4)coc3c12	none (no result: Eya2 inh, GALK inh, USP2a inh)
O=C(NC1CCCCC1)c1ccc(Cn2c(SCc3cccc(F)c3)nc3cccnc32)cc1	D1 antag -65.1 (no result: Eya2 inh, GALK inh, USP2a inh)
CCOC(=O)C(C)On1c(-c2ccc(Cl)cc2)nc2ccc([N+](=O)[O-])cc21 (stereo not drawn)	D1 antag -39.5
Cc1cc(C)cc(NC(=O)C2CCCN(c3nnc(-n4c(C)ccc4C)s3)C2)c1 (stereo not drawn)	none (no result: Eya2 inh, GALK inh, USP2a inh)
COc1ccc(OC)c(-c2cc(C(=O)Nc3c(C)nn(Cc4ccc(Cl)cc4)c3C)no2)c1	none
COc1ccccc1OCC(=O)N(Cc1cccs1)C1CCS(=O)(=O)C1 (stereo not drawn)	D1 antag -42 (no result: Eya2 inh, GALK inh, USP2a inh)
O=C(N/N=C/c1c[nH]c2ccccc12)c1sc2ccccc2c1Cl	D1 antag -75
Cc1ccc(N(CC(=O)NCCc2ccc(Cl)cc2)S(=O)(=O)c2c(C)noc2C)cc1	D1 antag -34!
COc1cccc(Cn2ncc3c4sc(C)cc4n(C)c3c2=O)c1	none (no result: Eya2 inh, GALK inh, USP2a inh)
Cc1ccc(/C=C/C(=O)NCCCc2ccccc2)cc1	D1 antag -40.3
CN1CCCC(CN2c3ccccc3Sc3ccccc32)C1 (stereo not drawn)	D1 ag 42 (no result: GALK inh)
Cc1ccc2c(C)nc(NC3=NCN(CCc4ccccc4)CN3)nc2c1	D1 antag -43
Cc1ccc2nc(N3CCC(C(=O)N4CCN(c5cccc(Cl)c5)CC4)CC3)[nH]c2c1	D1 ag 43 (no result: Eya2 inh, GALK inh, USP2a inh)
N#C/C(=C(/O)COc1ccccc1)c1nc2ccccc2s1	D1 antag -42
CCOC(=O)Cc1csc(NC(=O)Cc2ccc(Cl)cc2)n1	none
CC(C)Nc1cc(N2CCN(C3CCCCC3)CC2)c2noc3c2c1C(=O)c1ccccc1-3	none (no result: Eya2 inh, GALK inh, USP2a inh)
O=C(Nc1ccc2c(c1)oc1ccccc12)c1cccnc1	D1 antag -55
CCCN(C(=O)COC(=O)CCOc1ccccc1)c1c(N)n(Cc2ccccc2)c(=O)[nH]c1=O	none (no result: GALK inh)
CC(=O)c1cccc(NC(=O)CC2SC(N3CCCCC3)=NC2=O)c1 (stereo not drawn)	none
CC(=O)c1ccc(NC(=O)CC2Sc3ccccc3NC2=O)cc1 (stereo not drawn)	none (no result: Eya2 inh, GALK inh, USP2a inh)
C/C=C(\C)C(=O)Nc1cccc(C2=NOC3(C2)C[C@H](C(N)=O)N(C(=O)c2cc([N+](=O)[O-])cc([N+](=O)[O-])c2)C3)c1 (stereo partly drawn)	D1 antag -64
CCc1ccc(NC(=O)c2cc3c(=O)n(Cc4cccs4)ccc3nc2C)cc1	none (no result: Eya2 inh, GALK inh, USP2a inh)
Cc1ccccc1C(=O)Nc1nc(-c2ccc(Br)cc2)ns1	none (no result: Eya2 inh, GALK inh, USP2a inh)
COC(=O)c1sc2cccc(F)c2c1S(=O)(=O)N1CCN(c2ccccc2OC)CC1	none (no result: Eya2 inh, GALK inh, USP2a inh)
COc1ccc(N2CCN(C(CNS(=O)(=O)c3ccc(OC)c(C)c3)c3ccco3)CC2)cc1 (stereo not drawn)	none (no result: Eya2 inh, D1 antag, GALK inh, USP2a inh)
O=C(COc1ccccc1)NC(=S)Nc1cccc2cc(O)ccc12	D1 ag 35.0
CC(NCC(O)COCc1ccc(Cl)cc1)c1ccccc1 (stereo not drawn)	none
COc1ccc(OC)c(NC(=O)CSc2ccc(-c3sc(C)nc3C)nn2)c1	none (no result: Eya2 inh, GALK inh, USP2a inh)
Cc1ccc(C(=O)NCC(c2ccc3c(c2)OCO3)N2CCOCC2)cc1C (stereo not drawn)	none (no result: Eya2 inh, GALK inh, USP2a inh)
CCCNC(=O)C1CCC(Cn2c(=O)c3sccc3n(CC(=O)Nc3ccccc3C)c2=O)CC1 (stereo not drawn)	none (no result: Eya2 inh, GALK inh, USP2a inh)
Cc1ccc(-n2nc(-c3ccc(F)cc3)c3cnc4cc5c(cc4c32)OCO5)cc1C	none (no result: Eya2 inh, GALK inh, USP2a inh)
O=S(=O)(Nc1cccc(-c2ccc(N3CCCC3)nn2)c1)c1ccc(F)c(C(F)(F)F)c1	none (no result: Eya2 inh, GALK inh, USP2a inh)
Cc1ccc(C)c2sc(N3CCN(C(=O)c4ccc([N+](=O)[O-])o4)CC3)nc12	none (no result: GALK inh)
COc1ccc(S(=O)(=O)Cc2ccc(C(=O)NCCc3ccc(S(N)(=O)=O)cc3)o2)cc1	D1 antag -34.8
CC(=O)Nc1nnc(SCc2cc(=O)c3cc(C)ccc3[nH]2)s1	none (no result: Eya2 inh, GALK inh, USP2a inh)
Cc1cccc(NC(=O)CCNS(=O)(=O)c2cccc3nonc23)c1	D1 antag -50!
COc1cccc(/C=N/Nc2snc(SC)c2C#N)c1O	D1 antag -41, D1 ag 37 (no result: GALK inh)
CC(C)(C)n1nc2c(c1NC(=O)c1ccccc1)CS(=O)(=O)C2	D1 antag -41
S=C(NCCc1ccc(Cl)cc1)NC1CCCCC1	D1 antag -41.0
O=[N+]([O-])c1ccccc1OCCN1CCCC1	D1 antag -38
Cc1ccc2nc(Nc3nc(=O)c4ccccc4n3C)nc(C)c2c1	D1 ag 158
COc1ccc(/C=N/NC(=O)c2nc(-c3ccccc3)n(-c3ccccc3)n2)c(O)c1	D1 antag -61
COc1ccc(N2C(=O)NC3CC2(C)Oc2ccccc23)cc1 (stereo not drawn)	D1 antag -39
Cc1ccc(NC(=O)Nc2cccs2)c(C)c1	D1 antag -40.6 (no result: Eya2 inh, GALK inh, USP2a inh)
COc1ccc(OC)c(NC(=O)CSc2nnc3ccc4ccccc4n23)c1	none (no result: Eya2 inh, GALK inh, USP2a inh)
Cc1cccc(Cn2c(C)c(C)c3cc(C(=O)NCCN4CCOCC4)ccc32)c1	none
COC(=O)c1ccc(NC(=O)C2CCCN(S(C)(=O)=O)C2)cc1 (stereo not drawn)	D1 antag -33
Cn1ncc(Cl)c1C(=O)N/N=C/c1cccc(OC2CSC2)c1	D1 antag -45 (no result: GALK inh)
